Among the data in the supplement of paper PMC13380429 are morphology score and SARS-CoV-2 infection rate values, retold here.

The test system of test [1] is Vero E6 infected with SARS-CoV-2. The test is described as follows: morphology score (similarity to uninfected cells); higher = more like uninfected cells. To be noted: 24 h.
Test [2] has the same test system. The test is described as follows: SARS-CoV-2 infection rate relative to infected DMSO; higher = more infection, active = 60 or less. The conditions noted are these: 24 h.

For `O=C(O)c1ccc(NC(=O)[C@H](Cc2ccc(O)cc2)NC(=O)c2ccccc2)cc1` [bentiromide] (10 µM), the morphology score in test [1] was 0.211. For the same compound, the SARS-CoV-2 infection rate in test [2] is 106% (inactive).
In test [1], `Cc1nc(-c2ccc(OCC(C)C)c(C#N)c2)sc1C(=O)O` [febuxostat] (10 µM) gave a morphology score of 0.0407. For the same compound, the SARS-CoV-2 infection rate in test [2] was 118% (inactive).
The corresponding values for `CN(C)c1ccc2c(c1)Sc1cc(N(C)C)ccc1N2` [leucomethylene-blue] (0.833333 µM) are 0.0825 and 114% (inactive).
The corresponding values for `C[C@]12CC[C@@H]3c4ccc(O)cc4CC[C@H]3[C@@H]1CC[C@@H]2O` [estradiol] (10 µM) are -0.0909 and 116% (inactive).
The like results for `CC[C@H]1OC(=O)[C@H](C)[C@@H](O[C@H]2C[C@@](C)(OC)[C@@H](O)[C@H](C)O2)[C@H](C)[C@@H](O[C@@H]2O[C@H](C)C[C@H](N(C)C)[C@H]2O)[C@](C)(O)C[C@@H](C)CN(C)[C@H](C)[C@@H](O)[C@]1(C)O` [azithromycin] (10 µM) were, in that order, 0.236 and 98.5% (inactive).
As for `O=C(Nc1cc(C(F)(F)F)cc(C(F)(F)F)c1)Nc1c(Br)cc(Br)cc1-c1nnn[nH]1` (10 µM), in test [1], the morphology score was 0.192. Besides, in test [2], the SARS-CoV-2 infection rate was 104% (inactive).
The compound `N[C@@H](Cn1oc(=O)[nH]c1=O)C(=O)O` [L-quisqualic-acid] (10 µM) returned a morphology score in test [1] of 0.0395. For the same compound, in test [2], the SARS-CoV-2 infection rate is 106% (inactive).
The like results for `OC(c1ccccc1)(c1ccccc1)C1CCNCC1` [azacyclonol] (10 µM) were, in that order, -0.109 and 110% (inactive).
The corresponding values for `Cc1ccc(-n2nc(C(C)(C)C)cc2NC(=O)Nc2ccc(OCCN3CCOCC3)c3ccccc23)cc1` [doramapimod] (10 µM) are 0.482 and 86% (inactive).
The like results for `Cc1ccc([N+](=O)[O-])cc1S(=O)(=O)N(C)/N=C/c1cnc2ccc(Br)cn12` (0.833333 µM) were, in that order, 0.0254 and 112% (inactive).
In test [1], `CNCc1ccc(-c2cc(-c3nc(-c4ccc(S(=O)(=O)C(C)C)cc4)cnc3N)on2)cc1` (0.833333 µM) yielded a morphology score of 0.565. Moreover, the SARS-CoV-2 infection rate in test [2] was 52% (active).
The like results for `Nc1ccc(-c2ccc3ncc4ccc(=O)n(-c5cccc(C(F)(F)F)c5)c4c3c2)cn1` [torin-2] (10 µM) were, in that order, 0.162 and 86.5% (inactive).
In test [1], `CCCN(CC1CC1)c1nc(C)nc(Nc2c(Cl)cc(Cl)cc2Cl)c1Cl` (10 µM) yielded a morphology score of 0.143. In test [2], the SARS-CoV-2 infection rate was 102% (inactive).
Turning to `COc1c(N2CCNC(C)C2)c(F)cc2c(=O)c(C(=O)O)cn(C3CC3)c12` (stereo not drawn) [gatifloxacin] (10 µM), the morphology score in test [1] was found to be 0.0682. Also, the SARS-CoV-2 infection rate in test [2] is 104% (inactive).
The like results for `Cl/C(=C\n1cncn1)c1ccc(Cl)cc1Cl` [loreclezole] (10 µM) were, in that order, 0.0913 and 102% (inactive).
The like results for `CNC(=O)CN(CCN(CCN(CC(=O)[O-])CC(=O)NC)CC(=O)[O-])CC(=O)[O-].[Gd+3]` [gadodiamide] (10 µM) were, in that order, -0.0219 and 103% (inactive).
For the compound `CC(C)C[C@@H](NC(=O)[C@H](Cc1ccccc1)NC(=O)CNC(=O)[C@@H](C)NC(=O)[C@@H](N)Cc1ccc(O)cc1)C(=O)O` (10 µM), the morphology score in test [1] worked out at 0.159. For the same compound, in test [2], the SARS-CoV-2 infection rate was 97% (inactive).
`CCN[C@H]1CN(CCCOC)S(=O)(=O)c2sc(S(N)(=O)=O)cc21` [brinzolamide] (10 µM): the morphology score in test [1] was 0.267. In addition, the SARS-CoV-2 infection rate in test [2] is 69% (inactive).
The like results for `C[C@]1(Cn2ccnn2)[C@H](C(=O)O)N2C(=O)C[C@H]2S1(=O)=O` [tazobactam] (10 µM) were, in that order, 0.0668 and 108% (inactive).
The like results for `Cc1ccnc2c1CCCC2C(N)=S` (stereo not drawn) [isotiquimide] (10 µM) were, in that order, 0.0559 and 113% (inactive).
The corresponding values for `O=C(NCc1ccccc1)OCCO` [buramate] (10 µM) are 0.237 and 84.5% (inactive).
Consider `CN(C)CCOc1ccc(-c2nc(-c3ccncc3)c(-c3ccc4c(c3)CC/C4=N\O)[nH]2)cc1` (10 µM), for which the morphology score in test [1] is -0.0571. The SARS-CoV-2 infection rate in test [2] is 96% (inactive).
Consider `Cc1cc(O)c2c(=O)c3c(O)cc(O)c4c5c(O)cc(O)c6c(=O)c7c(O)cc(C)c8c1c2c(c34)c(c78)c65` [hypericin] (10 µM), for which the morphology score in test [1] was -0.152. In addition, the SARS-CoV-2 infection rate in test [2] is 114% (inactive).
The like results for `O=C(NC(NC(=S)Nc1ccc(F)c([N+](=O)[O-])c1)C(Cl)(Cl)Cl)C(c1ccccc1)c1ccccc1` (stereo not drawn) (0.833333 µM) were, in that order, 0.0472 and 104% (inactive).
As to `O=C(Nc1ccc(C(O)(C(F)(F)F)C(F)(F)F)cc1)c1ccc(C(F)(F)F)cc1` (10 µM), the morphology score in test [1] is 0.265. In test [2], the SARS-CoV-2 infection rate is 85% (inactive).
Regarding `CC(C)(C)NC[C@H](O)COc1cccc2c1CCCC2=O` [levobunolol] (10 µM), in test [1], the morphology score is 0.0302. Besides, in test [2], the SARS-CoV-2 infection rate is 108% (inactive).
`N#Cc1ccc(N(Cc2ccc(Br)cc2)n2cnnc2)cc1` (10 µM) came in with a morphology score in test [1] of 0.208. The SARS-CoV-2 infection rate in test [2] was 102% (inactive).
The like results for `Cc1ccc(=O)n(-c2ccc(O)cc2)c1` (10 µM) were, in that order, -0.0543 and 94.5% (inactive).
The like results for `CCNC(C)CN1CCc2c(c(=O)oc3ccccc23)C1` (stereo not drawn) (10 µM) were, in that order, 0.209 and 98% (inactive).
The like results for `Clc1ccc(Cn2c(CN3CCCC3)nc3ccccc32)cc1` [clemizole] (10 µM) were, in that order, 0.153 and 103% (inactive).
The compound `C[N+](C)(C)CCCCCCCCCC[N+](C)(C)C` [decamethonium] (10 µM) showed a morphology score in test [1] of 0.0864. Also, the SARS-CoV-2 infection rate in test [2] is 108% (inactive).
The corresponding values for `O=[N+]([O-])c1cccc2c(Br)n[nH]c12` [3-bromo-7-nitroindazole] (10 µM) are 0.0979 and 110% (inactive).
The like results for `O=C(O)CCCc1ccc(N(CCCl)CCCl)cc1` [chlorambucil] (10 µM) were, in that order, 0.143 and 94% (inactive).
The like results for `Cc1cc(C)cc(OCC2CNC(=O)O2)c1` (stereo not drawn) [metaxalone] (10 µM) were, in that order, 0.134 and 97% (inactive).
For the compound `COC(=O)C1=C(C)N(C)C(C)=C(C(=O)OC)C1c1ccc(C(F)(F)F)cc1` (10 µM), the morphology score in test [1] was -0.13. Also, the SARS-CoV-2 infection rate in test [2] is 114% (inactive).
The corresponding values for `Nc1ccccc1NC(=O)c1ccc(CNc2nccc(-c3cccnc3)n2)cc1` [mocetinostat] (0.833333 µM) are -0.00842 and 104% (inactive).
The corresponding values for `Cc1cc(O)c(C(C)C)cc1Cl` [chlorothymol] (10 µM) are -0.0977 and 104% (inactive).
For `Cc1ncc(COP(=O)([O-])[O-])c(CN(CCN(CC(=O)O)Cc2c(COP(=O)([O-])O)cnc(C)c2O)CC(=O)O)c1O.[Mn].[Na+].[Na+].[Na+]` [Mangafodipir (trisodium)] (10 µM), in test [1], the morphology score was -0.000637. Besides, the SARS-CoV-2 infection rate in test [2] was 120% (inactive).
The corresponding values for `CO[C@@H]1[C@@H](OC(N)=O)[C@@H](O)[C@H](Oc2ccc3c(O)c(NC(=O)c4ccc(O)c(CC=C(C)C)c4)c(=O)oc3c2C)OC1(C)C` [novobiocin] (10 µM) are 0.165 and 95% (inactive).
The corresponding values for `C[S+]([O-])CCCCN=C=S` (stereo not drawn) [sulforaphane] (10 µM) are 0.924 and 6.5% (active).
In turn, `O=C(NCCCN1CCCCCC1)C(c1ccccc1)C1CCCCC1` (stereo not drawn) (10 µM) had a morphology score in test [1] of 0.404. Further, in test [2], the SARS-CoV-2 infection rate was 75.5% (inactive).
As to `O=C(O)C(=O)c1cn(Cc2ccccc2)c2ccc(-c3ccc(OC(F)(F)F)cc3)cc12` [tiplaxtinin] (10 µM), the morphology score in test [1] was determined as 0.0476. For the same compound, the SARS-CoV-2 infection rate in test [2] was 106% (inactive).
The compound `CCc1nc(C(N)=O)c(Nc2ccc(N3CCC(N4CCN(C)CC4)CC3)c(OC)c2)nc1NC1CCOCC1` [gilteritinib] (0.833333 µM) showed a morphology score in test [1] of 0.272. The SARS-CoV-2 infection rate in test [2] is 91.5% (inactive).
Regarding `O=C(/C=C/c1cccc(F)c1)NC1CC1` [cinflumide] (10 µM), the morphology score in test [1] was -0.00378. For the same compound, the SARS-CoV-2 infection rate in test [2] is 110% (inactive).
The corresponding values for `CCCCC1=NC2(CCCC2)C(=O)N1Cc1ccc(-c2ccccc2-c2nnn[nH]2)cc1` [irbesartan] (10 µM) are 0.0469 and 96.5% (inactive).
The like results for `Fc1ccc(-n2cc(CCCCN3CCC4(CC3)OCc3ccccc34)c3ccccc32)cc1` [siramesine] (0.833333 µM) were, in that order, 0.0919 and 94.5% (inactive).
The corresponding values for `C=C[C@]1(C)C[C@@H](OC(=O)CSC(C)(C)CNC(=O)[C@H](N)C(C)C)[C@]2(C)[C@H](C)CC[C@]3(CCC(=O)[C@H]32)[C@@H](C)[C@@H]1O` [valnemulin] (10 µM) are 0.0538 and 116% (inactive).
For the compound `Cn1ncnc1COc1nn2c(-c3cc(F)ccc3F)nnc2cc1C(C)(C)C` (10 µM), the morphology score in test [1] came to 0.166. In test [2], the SARS-CoV-2 infection rate is 96.5% (inactive).
The corresponding values for `NCCc1c[nH]c2ccc(O)cc12` [serotonin] (10 µM) are 0.0634 and 108% (inactive).
In test [1], `O=c1cc(N2CCOCC2)oc2c(-c3ccccc3)cccc12` (0.833333 µM) yielded a morphology score of 0.266. Besides, the SARS-CoV-2 infection rate in test [2] was 98.5% (inactive).
The like results for `CC1=C(/C=C/C(C)=C/C=C/C(C)=C/C=C/C=C(C)/C=C/C=C(C)/C=C/C2=C(C)C(=O)[C@@H](O)CC2(C)C)C(C)(C)C[C@H](O)C1=O` [astaxanthin] (10 µM) were, in that order, 0.0152 and 107% (inactive).
On to `CC(=O)O[C@]1(C(C)=O)CC[C@H]2[C@@H]3C=C(C)C4=CC(=O)CC[C@]4(C)[C@H]3CC[C@@]21C` [megestrol-acetate] (10 µM), for which the morphology score in test [1] worked out at 0.21. Further, the SARS-CoV-2 infection rate in test [2] was 100% (inactive).
In the case of `COc1cc(/C=C/C(N)=O)cc(OC)c1OC` [cintriamide] (10 µM), in test [1], the morphology score is -0.0883. Further, in test [2], the SARS-CoV-2 infection rate was 110% (inactive).
For the compound `O=c1[nH]c(CCl)nc2sc3c(c12)CCCC3` (10 µM), in test [1], the morphology score is 0.193. Moreover, in test [2], the SARS-CoV-2 infection rate is 104% (inactive).
In test [1], `O=C(NCCCCCCNC(=O)ON=C1CCCCC1)ON=C1CCCCC1` (10 µM) registered a morphology score of 0.11. The SARS-CoV-2 infection rate in test [2] was 104% (inactive).
Regarding `CNC(=O)c1c(-c2ccc(F)cc2)oc2cc(N(CCO)S(C)(=O)=O)c(C3CC3)cc12` [nesbuvir] (10 µM), the morphology score in test [1] is 0.111. Moreover, the SARS-CoV-2 infection rate in test [2] was 104% (inactive).
Compound `CC1(C)O[C@@H]2C[C@H]3[C@@H]4CCC5=CC(=O)C=C[C@]5(C)[C@@]4(F)[C@@H](O)C[C@]3(C)[C@]2(C(=O)CO)O1` (10 µM) came in with a morphology score in test [1] of 0.0142. Moreover, the SARS-CoV-2 infection rate in test [2] is 109% (inactive).
`O=C(C1CC1)N1CC[C@@H](Cc2n[nH]c(=O)n2-c2ccc(-c3ccc4occc4c3)cc2)C1` (10 µM) yielded a morphology score in test [1] of 0.269. In addition, in test [2], the SARS-CoV-2 infection rate is 90.5% (inactive).
The like results for `Cc1cc(-c2nc(-c3ccc(OC(F)(F)F)cc3)no2)nn1Cc1ccnc(N2CCN(C3CC3)CC2)c1` (10 µM) were, in that order, 0.0825 and 98.5% (inactive).
